Measurements reported in PubChem BioAssay (NCATS).
Some of the results follow. Inconclusive results are not listed. Active and inactive are the calls of the source. Calls follow the shape of the dose curve; as a rule, active = well fitted inhibition curve with a large enough effect; inconclusive = small, poorly fitted or top-dose-only effect, or another doubt; inactive = no such curve, though single readings can be large or run the other way.

Target: DNA polymerase kappa (Homo sapiens) (UniProt Q9UBT6)
Test: qHTS for Inhibitors of Polymerase Kappa: Confirmatory Assay for Cherry-picked Compounds (AID 720501)
Details: purified Pol-kappa, fluorescent strand-displacement substrate
Description: The processing and repair of DNA inter-strand crosslinks (ICL) in eukaryotic cells are extremely complex, potentially involving multiple DNA repair and damage tolerance pathways, including homologous recombination, nucleotide excision repair, translesion synthesis (TLS), and cell cycle checkpoints. […] A 1536-well format, fluorescence based, high-throughput screen (AID 588579) was developed in collaboration with the Oregon Health & Science University to screen for inhibitors of the Pol-kappa enzyme. This assay was used to validate the activity of the selected compounds from the primary screen against the human Pol-kappa. Inhibition is the desired outcome for this assay. NIH Chemical Genomics Center [NCGC] NIH Molecular Libraries Probe Centers Network [MLPCN] MLPCN Grant: MH094179 Assay Submitter (PI): Stephen Lloyd, Oregon Health & Science University
Three microliters of reagents (buffer in column 3 and 4 as negative control and 10 nM Pol-kappa in columns 1, 2, and 5-48) were dispensed into a 1536-well black solid-bottom plate. Compounds (23 nL) were transferred via Kalypsys pin tool equipped with 1536-pin array. The plates were then incubated for 15 min at room temperature, and 1 uL of substrate was added to start the reaction for a final concentration of 50 nM. The substrate was made by the annealing of unlabeled oligodeoxynucleotide primer (59-[…]-39) and TAMRA-labeled reporter strand (59-[…]-6-TAMRA-39) to oligodeoxynucleotide template labeled with BHQ-2 (59-BHQ-2-[…]-39) described in detail at the Yamanaka et.al. (PLOS, 2012) reference paper. The assay plates were initially read after 0 min and again after 10 min of kinetic reaction using the PerkinElmer Viewlux reader equipped with 525 nm excitation and 598 nm emission filters.
Potency is read from the fitted curve at half-maximal effect.

Sequence of DNA polymerase kappa (Homo sapiens) (Q9UBT6 whole entry, looked up): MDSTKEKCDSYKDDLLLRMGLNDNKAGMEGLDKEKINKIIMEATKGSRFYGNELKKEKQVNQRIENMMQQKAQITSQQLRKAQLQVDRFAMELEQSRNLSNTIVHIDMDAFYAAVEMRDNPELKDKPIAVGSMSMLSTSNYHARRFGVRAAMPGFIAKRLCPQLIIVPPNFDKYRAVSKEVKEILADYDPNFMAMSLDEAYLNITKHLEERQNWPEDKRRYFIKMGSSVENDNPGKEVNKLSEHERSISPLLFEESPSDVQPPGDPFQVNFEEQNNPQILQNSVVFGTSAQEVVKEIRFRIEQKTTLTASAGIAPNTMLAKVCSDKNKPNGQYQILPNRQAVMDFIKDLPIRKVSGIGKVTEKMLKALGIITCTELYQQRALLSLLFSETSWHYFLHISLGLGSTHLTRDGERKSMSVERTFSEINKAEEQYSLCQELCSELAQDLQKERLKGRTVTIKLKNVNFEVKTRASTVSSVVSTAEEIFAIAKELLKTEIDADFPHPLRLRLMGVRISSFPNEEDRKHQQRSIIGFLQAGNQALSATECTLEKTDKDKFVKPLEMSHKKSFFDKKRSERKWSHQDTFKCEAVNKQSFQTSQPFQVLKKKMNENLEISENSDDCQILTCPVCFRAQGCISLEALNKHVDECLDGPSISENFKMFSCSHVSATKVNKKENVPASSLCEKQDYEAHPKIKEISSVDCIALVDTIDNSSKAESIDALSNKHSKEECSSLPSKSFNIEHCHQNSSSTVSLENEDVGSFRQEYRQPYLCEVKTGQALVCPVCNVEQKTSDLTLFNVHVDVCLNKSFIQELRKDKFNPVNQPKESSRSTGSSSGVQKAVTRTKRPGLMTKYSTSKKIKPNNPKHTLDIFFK

Potency, active:
O=C(c1cc2c(s1)CCC2)N1CCN(c2ccccc2)CC1 42.3 µM
COc1ccc2[nH]c3c(C)c4cc[n+](C)cc4c(C)c3c2c1 1.34 µM
O=C1COc2c1ccc(O)c2O 6.7 µM
O=C(O)C1CCN(c2ccc([N+](=O)[O-])cc2[N+](=O)[O-])CC1 42.3 µM
O=C1NN(c2ccccc2)C(=O)/C1=C/c1ccc(-c2cccc(C(=O)O)c2)o1 16.8 µM
COc1ccc(CNC(=O)c2nnn(CC(=O)Nc3cc(C)cc(C)c3)c2N)cc1 47.4 µM
O=C(O)c1ccc(NS(=O)(=O)c2ccc3c(c2)C(=O)c2cc(S(=O)(=O)Nc4ccc(C(=O)O)cc4)ccc2-3)cc1 16.8 µM
Cc1cc(/C=C2\SC(=O)N(C)C2=O)c(C)n1-c1cccc(C(=O)O)c1 9.47 µM
CCOc1ccccc1/C=c1\sc2nc(-c3ccco3)nn2c1=O 47.4 µM
COc1ccccc1C(=O)N/C(=C/c1ccco1)C(=O)Nc1ccc(C(=O)O)cc1 15 µM
O=C(O)C(c1ccccc1)N1C(=O)/C(=C\c2ccc(-c3cccc(Cl)c3)o2)SC1=S (stereo not given) 29.9 µM
Cc1ccc(-c2nn(-c3ccccc3)cc2/C=C2\SC(=S)N(CCCCCC(=O)O)C2=O)o1 33.6 µM
Cc1ccc2cc(/C=N/Nc3ccc(C(=O)O)cc3)c(Cl)nc2c1 26.7 µM
COc1cc(/C=C2/C(=O)NN(c3ccc(F)cc3)C2=O)cc([N+](=O)[O-])c1O 37.7 µM
Cc1ccc(-c2nc(SCc3ccc(Br)cc3)n3[nH]c(=O)cc3n2)cc1 16.8 µM
NC(CSC(c1ccccc1)(c1ccccc1)c1ccc(-c2ccccc2)cc1)C(=O)O (stereo not given) 67 µM
CCc1nc2cccnc2n1-c1ccc(C(=O)O)cc1 18.9 µM
CCOc1cccc2c1N[C@@H](c1ccc(C(=O)O)cc1)[C@H]1CC=C[C@@H]21 2.38 µM
CN(C)CCNC(=O)c1ccc(Cl)c2cc3ccccc3nc12 21.2 µM
COCCNC(=O)Nc1ccc2nc(-c3ccco3)c(-c3ccco3)nc2c1 3.77 µM
